# SENP6 inh: blocks the human protease SENP6; AID 2599; Recombinant SENP6 catalytic domain, aminoluciferin luminescence; Q9GZR1; 330,000 compounds, 1.8% hits; inhibition, % at 10 µM;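 active means inhibition above about 50% at the single tested dose, limit read from the data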;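 further: plate controls were DMSO wells with enzyme for no effect and DMSO wells lacking enzyme for full effect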
# PPC-1+TRAIL kill: kills PPC-1 cancer cells in the presence of TRAIL | PPC-1 cells + TRAIL, ATPLite viability luminescence | cell killing (% activity), % at 4 µM or 5 µM | 220,000 compounds, 0.41% hits;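 active means cell killing above 50% in the first pass at 4 µM, then a duplicate retest at 5 µM averaging 50% or more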;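 further: plate controls were cells with TRAIL plus DMSO for no effect and medium-only wells lacking cells for full effect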
# TRAIL sens C8: caspase-8 TRAIL sensitization; inhibition (viability loss, TRAIL sensitization), % at 10 µM; NB7+C8 cells + TRAIL, ATPlite viability luminescence; AID 624354; 360,000 compounds, 1% hits;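 active means compounds causing at least 50% loss of cell viability in the single-dose screen, relative to plate controls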
# SENP7 inh: SENP7 protease inhibition; Q9BQF6; recombinant SENP7, Z-RLRGG-aminoluciferin luminescence, 40 min; inhibition, % at 5 µM; 330,000 compounds, 1.5% hits; AID 434973;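 active means inhibition above about 50% at the single test dose, limit read from the data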;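 further: plate controls were DMSO with enzyme for no effect and no enzyme buffer wells for full effect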
# SENP8 block-1: SENP8 protease inhibition. Q96LD8. purified SENP8, Z-RLRGG-aminoluciferin cleavage, luminescence. inhibition, % at 10 µM. 330,000 compounds, 1.2% hits; in the data active means inhibition above about 50%
# Target sequence (Q96LD8 whole entry, looked up): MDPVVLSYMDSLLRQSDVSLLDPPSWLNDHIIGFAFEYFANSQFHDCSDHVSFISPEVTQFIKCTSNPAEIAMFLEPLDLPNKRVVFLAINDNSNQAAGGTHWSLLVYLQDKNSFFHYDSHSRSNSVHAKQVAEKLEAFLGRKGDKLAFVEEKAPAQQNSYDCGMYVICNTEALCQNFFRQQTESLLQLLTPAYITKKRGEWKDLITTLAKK
# SENP8 block-2: SENP8 (human) protease inhibition | Q96LD8 | recombinant SENP8, Nedd8 substrate fluorescence | inhibition, % at 20 µM | 360,000 compounds, 0.64% hits; in the data active means inhibition mostly above about 40%, no sharp cut-off; inactive means mostly below about 27%
# An asterisk follows results filed as active; i = inactive; x = not tested or not shown. An excerpt weighted towards active compounds, which were near 3% of everything screened.
SMILES,SENP6 inh,PPC-1+TRAIL kill,TRAIL sens C8,SENP7 inh,SENP8 block-1,SENP8 block-2
COc1ccc(C=C2CCc3ccccc3C2=O)cc1,x,x,87*,x,x,-13
Cc1ccc(Nc2nc3ccccc3s2)cc1,82*,36,34,87*,72*,9
O=C(Cc1csc(N2CCOCC2)n1)N/N=C/c1ccc(O)c(O)c1O,x,9,31,x,x,59*
O=C(Cc1csc(NC(=O)Nc2ccc(Cl)cc2)n1)NCc1ccccn1,6,x,54*,-2,-5,2
Cc1cccc2sc(NNC(=O)c3ccc(S(=O)(=O)N4CC(C)CC(C)C4)cc3)nc12 (configuration not stated),4,27,66*,11,4,10
O=[N+]([O-])c1cccnc1Oc1ccccc1F,-3,28,17,2,2,5
COc1ccc(N=C2S/C(=C\c3ccc(Cl)c([N+](=O)[O-])c3)C(=O)N2CCN(C)C)cc1,-16,x,80*,1,2,28
COc1cccc(N=Nc2c(N)[nH]n3c(=O)c4c(nc23)CCCC4)c1,3,23,9,10,-3,50*
CN(c1ccccc1C(=O)Nc1ccc2c(c1)OCCO2)S(C)(=O)=O,-13,34,14,-1,-3,20
COc1ccc(NC(=O)Cn2nnc(C(=O)NCc3ccc4c(c3)OCO4)c2N)c(OC)c1,-5,x,13,-7,1,9
C[C@@H]1CN([C@H](C)CO)C(=O)CCCn2nncc2CO[C@H]1CN(C)Cc1ccc(O)cc1,x,x,-6,x,x,6
CC(C)CNS(=O)(=O)c1cc(C(=O)OCC(=O)c2ccc3c(c2)OCCO3)c(Cl)cc1Cl,-17,19,-5,-2,3,11
Cc1cccc(C)c1C(=NCCCN(C)C)c1ccccc1,2,13,-1,-3,-4,13
O=C(NN=Cc1c(O)ccc2ccccc12)c1ccc2c(c1)OCO2,2,x,34,11,-2,-52
COc1ccc(C(=O)/C(C#N)=N/Nc2ccc([N+](=O)[O-])cc2)cc1,10,47,40,9,4,40*
COC(=O)CCC(=O)OC1(C)C(=O)C2=CN(CCN3CCOCC3)C(c3ccc(OC)cc3)=CC2=C(Br)C1=O (configuration not stated),52*,-7,x,16,23,x
NC(=O)c1ccccc1NC(=O)/C=C/c1ccccc1,66*,41,60*,40,22,-86
CCOC(=O)C1=C(O)/C(=C/c2cn(CC(=O)NCC3CCCO3)c3ccccc23)SC1=Nc1ccc(C)cc1 (configuration not stated),-3,x,57*,-5,13,-175
Cc1cc(C)c(C#N)c(SCC(=O)c2ccccc2)n1,-9,11,4,11,-1,17
O=C(COC(=O)CNC(=O)c1ccc(-c2ccccc2)cc1)NCc1ccco1,-11,16,0,-6,-6,20
N#C/C(=N\Nc1ccc(Cl)cc1)C(=O)c1ccccc1,40,21,36,0,8,46*
Nc1c(C(=O)NCC2CCCO2)c2nc3ccccc3nc2n1/N=C/c1ccncc1 (configuration not stated),x,x,24,x,x,-99
c1ccc2c(c1)C1=NCCN1c1ccccc1-2,x,x,35,x,x,-482
CC(NC(=O)CN1CCOCC1)c1ccc(F)cc1 (configuration not stated),11,x,11,-1,9,18
CCOC(=O)c1c2c(n(Cc3ccccc3)c1C)C(=O)C(=O)c1ccccc1-2,x,x,93*,x,x,100*
CCOC(=O)c1nn(-c2ccc(C)cc2)c(=O)c2c(N)scc12,22,41,-1,8,3,14
O=C(Cc1ccccc1)Nc1ccc(NC(=O)c2ccco2)nc1,-10,10,12,5,-4,7
O=C1NC2(CCCC2)C(=O)N1CC(=O)N(Cc1ccccc1)c1ccccc1,-10,x,-8,15,-5,22
CC(=O)c1c(C)[nH]c(C(=O)OCC(=O)c2ccc(Br)cc2)c1C,x,x,3,x,x,-11
N/C(=N\OC(=O)c1ccc(Cl)cc1Cl)c1cccnc1,42,47,61*,72*,61*,6

# Screening results from PubChem BioAssay.
